# Data published in the supplement of paper PMC12494721.
# Structures can show the parent of a compound that is named as a salt.
# Assays:
# Conditions in all cases: 20 µM; incubation time: 27 h, anaerobic, 37 °C;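 for the amine columns active = adjusted P below 0.05 in both replicates with a change the same way and a mean fold change under 0.8 or over 1.25; inactive = the rest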
# [1] = tested on: Clostridium sporogenes DSM 1664; experiment: growth (OD595) fold change vs plate DMSO controls (fold change (ratio)); higher = more growth
# Outline: (§1)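 Anaerobic mGAM cultures in 96-well plates were grown for 27 h at 37 °C, and absorbance was then read at 595 nm. After blank and compound background correction with 20 µM compound solutions in water, a calibration factor of 5 gave OD. Growth is the fold change relative to the median of each plate's DMSO controls. Values are means of 2 biological replicates, with fold changes above 1.5 set to NA.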
# Escherichia coli IAI1 [2] = experiment: as above
# Outline: as §1
# [3] = tested on: Klebsiella aerogenes DSM 30053; experiment: as above
# Outline: as §1
# [4] = tested on: Ruminococcus gnavus DSM 108212; experiment: as above
# Outline: as §1
# [5] = tested on: Klebsiella aerogenes DSM 30053; experiment: fold change of Histamine concentration vs plate DMSO controls (fold change (ratio)); higher = more amine produced, active = hit call of the paper (significant change in both replicates, either direction)
# Outline: (§2)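 Extracts of whole anaerobic mGAM cultures were analysed for amines by LC–triple-quadrupole MS with dynamic MRM and external calibration curves, with drift corrected within batch. Four gut strains were grown at 37 °C for 27 h in 80 µL wells with compounds at 20 µM final, sweeteners at 50 µM final. Each value expresses fold change over plate DMSO controls. The average of 2 biological replicates is shown.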
# [6] = tested on: Clostridium sporogenes DSM 1664; experiment: fold change of Tryptamine concentration vs plate DMSO controls (fold change (ratio)); higher = more amine produced, active = hit call of the paper (significant change in both replicates, either direction)
# Outline: as §2
# [7] = tested on: Ruminococcus gnavus DSM 108212; experiment: as above
# Outline: as §2
# Escherichia coli IAI1 [8] = experiment: fold change of Putrescine concentration vs plate DMSO controls (fold change (ratio)); higher = more amine produced, active = hit call of the paper (significant change in both replicates, either direction)
# Outline: as §2
# [9] = tested on: Klebsiella aerogenes DSM 30053; experiment: as above
# Outline: as §2
# Escherichia coli IAI1 [10] = experiment: fold change of Cadaverine concentration vs plate DMSO controls (fold change (ratio)); higher = more amine produced, active = hit call of the paper (significant change in both replicates, either direction)
# Outline: as §2
# [11] = tested on: Klebsiella aerogenes DSM 30053; experiment: as above
# Outline: as §2
# [12] = tested on: Ruminococcus gnavus DSM 108212; experiment: fold change of 2-Phenylethylamine concentration vs plate DMSO controls (fold change (ratio)); higher = more amine produced, active = hit call of the paper (significant change in both replicates, either direction)
# Outline: as §2
SMILES,growth [1],growth (Escherichia coli IAI1 [2]),growth [3],growth [4],fold change of Histamine concentration [5],fold change of Tryptamine concentration [6],fold change of Tryptamine concentration [7],fold change of Putrescine concentration (Escherichia coli IAI1 [8]),fold change of Putrescine concentration [9],fold change of Cadaverine concentration (Escherichia coli IAI1 [10]),fold change of Cadaverine concentration [11],fold change of 2-Phenylethylamine concentration [12]
CC[C@@]1([C@@H]2O[C@@H]([C@H]3O[C@@](O)(CO)[C@H](C)C[C@@H]3C)C[C@@H]2C)CC[C@H]([C@]2(C)CC[C@]3(C[C@H](O)[C@@H](C)[C@@H]([C@@H](C)[C@@H](OC)[C@H](C)C(=O)O)O3)O2)O1 [Monensin sodium salt],0.0614,1.09,1,0.204,0.975 (inactive),0.0398 (active),0.0682 (active),1.09 (inactive),1 (inactive),0.966 (inactive),0.999 (inactive),0.0948 (active)
CN(C)[C@@H]1C(=O)C(C(N)=O)=C(O)[C@@]2(O)C(=O)C3=C(O)c4c(O)cccc4[C@@](C)(O)[C@H]3[C@H](O)[C@@H]12 [Oxytetracycline dihydrate],0.0153,0.133,0.113,0.955,0.0509 (active),0.0182 (active),0.898 (inactive),0.279 (active),0.46 (active),0.113 (active),0.413 (active),0.92 (inactive)
C=CCN1CC[C@]23c4c5ccc(O)c4O[C@H]2C(=O)CC[C@@]3(O)[C@H]1C5 [Naloxone hydrochloride],1.22,1.04,1.03,1.24,1.04 (inactive),1.01 (inactive),0.998 (inactive),1.02 (inactive),0.997 (inactive),0.994 (inactive),0.997 (inactive),0.985 (inactive)
Cc1ccccc1[N+](=O)[O-] [2-Nitrotoluene],0.884,0.993,0.968,0.984,0.994 (inactive),0.993 (inactive),0.981 (inactive),0.996 (inactive),1.01 (inactive),1.01 (inactive),0.993 (inactive),0.978 (inactive)
CC1(C(=O)Nc2ccc(O)c(Cl)c2Cl)CCCCC1,0.939,1.02,1,1.22,0.992 (inactive),0.999 (inactive),0.96 (inactive),0.992 (inactive),0.99 (inactive),1.03 (inactive),1 (inactive),0.987 (inactive)
OC(Cc1ccccc1Cl)(Cn1nc[nH]c1=S)C1(Cl)CC1 (centres undefined),0.971,1.12,0.969,0.953,1.04 (inactive),1.02 (inactive),0.978 (inactive),0.937 (inactive),0.96 (inactive),0.946 (inactive),0.974 (inactive),0.951 (inactive)
Cc1cc(C2CC2)nc(Nc2ccccc2)n1,0.944,1.01,0.977,0.987,1.04 (inactive),0.966 (inactive),0.968 (inactive),0.975 (inactive),0.972 (inactive),1.01 (inactive),0.99 (inactive),1.2 (inactive)
CCOc1cc(Oc2ccc(C(F)(F)F)cc2Cl)ccc1[N+](=O)[O-],1.13,0.996,1,0.995,0.981 (inactive),1.06 (inactive),1.04 (inactive),0.953 (inactive),0.943 (inactive),0.933 (inactive),1.08 (inactive),1.05 (inactive)
CN1C[C@H](CNC(=O)OCc2ccccc2)C[C@@H]2c3cccc4c3c(cn4C)C[C@H]21 [Metergoline],1.1,1.09,1.03,1.03,0.987 (inactive),0.943 (inactive),0.94 (inactive),1.04 (inactive),0.996 (inactive),1.08 (inactive),1 (inactive),0.967 (inactive)
C[C@]12CC[C@H](O)CC1=CC[C@@H]1[C@@H]2CC[C@]2(C)C(=O)CC[C@@H]12 [Prasterone],1.17,1.01,1.04,1.07,0.984 (inactive),0.972 (inactive),0.985 (inactive),1 (inactive),0.999 (inactive),1.05 (inactive),0.991 (inactive),1 (inactive)
NCC1(CC(=O)O)CCCCC1 [Gabapentin],1.14,1.15,1.03,1,1.04 (inactive),0.986 (inactive),1.03 (inactive),1.03 (inactive),1 (inactive),1.02 (inactive),0.985 (inactive),1.07 (inactive)
CNC(=O)CSP(=S)(OC)OC,0.992,1.06,1,0.99,1.07 (inactive),1.01 (inactive),1.13 (inactive),0.998 (inactive),0.888 (inactive),1.01 (inactive),1.12 (inactive),1.43 (inactive)
C=C1CC[C@@]2(O)[C@H]3Cc4ccc(O)c5c4[C@@]2(CCN3CC2CC2)[C@H]1O5 [Nalmefene hydrochloride],1.08,0.981,1.02,1.07,1.02 (inactive),0.942 (inactive),0.59 (inactive),0.99 (inactive),1.02 (inactive),1.03 (inactive),1.01 (inactive),0.578 (inactive)
O=C(NCCc1ncc(C(F)(F)F)cc1Cl)c1ccccc1C(F)(F)F,1.04,1.04,1.16,1.22,0.918 (inactive),0.969 (inactive),1.04 (inactive),0.983 (inactive),1.03 (inactive),0.972 (inactive),1.04 (inactive),1.02 (inactive)
Nc1nc(N)nc(NC2CC2)n1 [Cyromazine],1.07,1.02,1.01,1.03,0.979 (inactive),1.02 (inactive),0.995 (inactive),1.02 (inactive),1.03 (inactive),0.979 (inactive),1 (inactive),1 (inactive)
COC(=O)N(C(=O)N1CO[C@@]2(C(=O)OC)Cc3cc(Cl)ccc3C2=N1)c1ccc(OC(F)(F)F)cc1,1.15,0.998,0.992,0.903,0.975 (inactive),1.03 (inactive),1.03 (inactive),0.945 (inactive),0.915 (inactive),0.907 (inactive),1.03 (inactive),0.986 (inactive)
Cc1cc(C(F)(C(F)(F)F)C(F)(F)F)ccc1NC(=O)c1cccc(I)c1C(=O)NC(C)(C)CS(C)(=O)=O,1.23,0.991,1.02,0.917,1 (inactive),0.921 (inactive),0.939 (inactive),0.989 (inactive),1 (inactive),1 (inactive),0.987 (inactive),0.908 (inactive)
O=NN(CCO)CCO [DMNA (N-nitrosodiethanolamine)],0.95,1.15,1,1.09,0.975 (inactive),0.994 (inactive),1.05 (inactive),1.03 (inactive),0.957 (inactive),0.978 (inactive),1.03 (inactive),1.08 (inactive)
CC(C)c1c(CN(C)C(C)Cc2ccccc2)n(C)n(-c2ccccc2)c1=O (centres undefined) [Famprofazone],1.02,1.15,1.06,1.05,0.986 (inactive),0.954 (inactive),1.06 (inactive),1.03 (inactive),1.02 (inactive),0.998 (inactive),1.01 (inactive),1.02 (inactive)
CCCCCCCCCCCCN=C(N)N,1.1,0.995,1.02,1.19,1.03 (inactive),0.927 (inactive),0.896 (inactive),1.01 (inactive),1.06 (inactive),0.951 (inactive),1.03 (inactive),0.893 (inactive)
CCOc1ccc(C(C)(C)COCc2cccc(Oc3ccccc3)c2)cc1,1.14,1.03,1.01,1.13,0.97 (inactive),1.03 (inactive),1.05 (inactive),1.01 (inactive),0.984 (inactive),0.969 (inactive),1.05 (inactive),1.05 (inactive)
O=C(O)COc1ccc(Cl)cc1Cl,0.956,1.01,1.07,1.22,0.958 (inactive),1.02 (inactive),0.967 (inactive),1 (inactive),1 (inactive),0.996 (inactive),1.01 (inactive),0.929 (inactive)
